The list is not random: actives were taken first. Their share in the collection is about 3.4%.
MITF inh = blocks human microphthalmia-associated transcription factor | AlphaScreen MITF homodimerization, bead proximity signal | O75030 | 650,000 tested, 0.91% active | inhibition, % at 2.6 µM; in the data active = inhibition above about 50%
GPR151 ag = activators of human GPR151; Q8TDV0; PathHunter beta-arrestin GPR151 cells, luminescence; activation, % at 11.2 µM; 650,000 tested, 1% active; in the data active = activation above about 4.9%
Target sequence (Q8TDV0 whole entry, looked up): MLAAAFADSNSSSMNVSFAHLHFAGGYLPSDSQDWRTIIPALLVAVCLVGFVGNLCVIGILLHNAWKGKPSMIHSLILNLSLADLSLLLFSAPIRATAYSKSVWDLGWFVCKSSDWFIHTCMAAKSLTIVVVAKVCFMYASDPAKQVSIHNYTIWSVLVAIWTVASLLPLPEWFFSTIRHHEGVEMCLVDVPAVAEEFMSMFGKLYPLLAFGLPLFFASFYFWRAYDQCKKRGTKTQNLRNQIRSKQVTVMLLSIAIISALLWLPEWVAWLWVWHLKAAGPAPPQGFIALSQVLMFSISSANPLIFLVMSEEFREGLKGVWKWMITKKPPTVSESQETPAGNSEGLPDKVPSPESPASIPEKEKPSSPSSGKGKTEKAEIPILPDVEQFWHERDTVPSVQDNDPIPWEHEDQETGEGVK
TEAD-YAP block = TEAD-YAP interaction inhibition; HEK-TIYL cells, TEAD-Gal4/YAP UAS-luciferase luminescence; inhibition, % at 9.12 µM; 640,000 tested, 1.4% active; in the data active = inhibition above about 32%
FBW7 activator = activators of human E3 ligase FBW7; Q969H0; AlphaScreen FBW7–phospho-cyclin E peptide binding, activator screen; normalized activity (activation), % at 26.1 µM; 650,000 tested, 0.13% active; AID 1259310; in the data active = normalized activity above about 1.9%;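 also: purified mutant Fbw7 with reduced substrate affinity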
Hits are given with their value; – = inactive; ! = a repeat was not active.

SMILES | MITF inh | GPR151 ag | TEAD-YAP block | FBW7 activator
Cc1ncc(CO)c2cc(C(=O)Nc3ccccc3)c(=N)oc12 | – | – | – | –
COc1ccc(S(=O)(=O)NCCC(=O)O)cc1N(C)S(C)(=O)=O | – | – | – | –
O=C(c1ccccc1)C(CCCCC(CN1CCCCC1)C(=O)c1ccccc1)CN1CCCCC1 (stereo not drawn) | – | – | – | –
Cc1ncc(CO)c(/C=N/Nc2ccc3ccccc3n2)c1O | – | – | 51.9 | –
COc1ccc(C2CNC(=O)C2)cc1OC1CCCC1 (stereo not drawn) | – | – | 33.1! | –
O=C(Nc1ccc(O)cc1)c1ccc([N+](=O)[O-])cc1 | – | – | 55 | –
CC(Oc1ccccc1)C(=O)NCCS(=O)(=O)N1CCN(c2ccccc2)CC1 (stereo not drawn) | – | – | – | –
CCCNc1ccc2ncc(-c3ccc(OC)c(OC)c3)n2n1 | – | – | 33.9 | –
O=C(Nc1ccc(F)cc1)c1ccc(S(=O)(=O)NC23CC4CC(CC(C4)C2)C3)cc1 | – | – | – | –
CC(C)Cc1cc(C(=O)Nc2cccc(Cl)c2)no1 | – | – | – | –
OC1CCN(c2ccc(Nc3nccc(-c4cc(F)cc(N5CCOCC5)c4)n3)cc2)CC1 | – | – | 48 | –
O=C(O)CCNc1nc2ccccc2s1 | – | – | 42.3 | –
Cc1c(Cl)ccc(S(=O)(=O)N2CCN(Cc3ccccc3)CC2)c1Cl | – | – | – | –
OCCN1CCN(c2cc(-c3ccncc3)nc(-c3ccccc3)n2)CC1 | – | – | – | –
COC(=O)c1c(NC(=O)c2ccoc2C)sc2c1CCC(C(C)(C)C)C2 (stereo not drawn) | – | – | – | –
COc1ccc(N2CCN(C(=O)CN(c3ccccc3C)S(C)(=O)=O)CC2)cc1 | 72 | – | – | –
O=C(COc1cccc(Cl)c1)N/N=C/c1cc(O)ccc1[N+](=O)[O-] | – | – | – | –
Cc1nnc(SCC(=O)Nc2nc3c(s2)CC(C)CC3)s1 (stereo not drawn) | – | – | – | –
COC(=O)CSC1=C(C#N)C(c2ccc(O)c([N+](=O)[O-])c2)CC(=O)N1 (stereo not drawn) | – | – | – | –
c1cc(Cn2cccn2)cc(Nc2nccc(-c3cncc(N4CCOCC4)c3)n2)c1 | – | – | 79 | –
Cc1ccnc(NC(c2ccccc2C)c2ccc3cccnc3c2O)c1 (stereo not drawn) | – | – | 90 | –
Cc1ccc(-c2cnn3c(N4CCCCC4CCO)ccnc23)cc1C (stereo not drawn) | – | – | – | –
O=C(NCC1Cc2cc(-c3cnccn3)cc(Cl)c2O1)C1=CCCC1 (stereo not drawn) | – | – | – | –
CC(=O)N(C1=C(N2CCOCC2)C(=O)c2ccccc2C1=O)c1ccccc1 | – | – | 64 | –
COc1cccc(/C=C2\Oc3cc(O)cc(C)c3C2=O)c1 | – | – | 98 | –
SMILES | MITF inh | GPR151 ag | TEAD-YAP block | FBW7 activator
CC(C)c1ccc2nc(NC(=O)c3ccccc3)sc2c1 | – | – | 39 | –
COCc1ccc(C(=O)NCC2Cc3c(ccc4cc(-c5cccnc5)ccc34)O2)o1 (stereo not drawn) | – | – | – | –
Oc1c(CN2CCOCC2)ccc2ccccc12 | – | – | – | –
CCN(CC)c1cc(-c2ccc(F)cc2)nc(-c2ccccn2)n1 | 58 | – | 53 | –
COc1ccc(N2C(=O)NC(=O)/C(=C/c3cc(Cl)c(O)c(OC)c3)C2=O)cc1 | – | – | – | –
CC(C)n1cnc2c(NCc3nc4ccccc4[nH]3)nc(Nc3cccnc3)nc21 | – | – | 85.9 | –
CN(C)c1cccc(Nc2cc(C(=O)NCCc3ccc(O)cc3)ccn2)c1 | – | – | – | –
CCNc1nc(NCC)nc(-n2nc(C)cc2C)n1 | – | – | 53 | –
CCOc1ccc(-c2cn[nH]c2N)cc1 | – | – | 48 | –
CCN(CC)C(=O)c1sc2ncnc(N3CCN(c4ccccc4)CC3)c2c1C | – | – | – | 2.0
COc1cc(C)c(Cl)cc1S(=O)(=O)N1CC(C)OC(C)C1 (stereo not drawn) | – | – | – | –
CNC(=O)c1ccccc1Nc1nc(Nc2ccc(N3CCOCC3)c(F)c2)ncc1Cl | – | – | 63 | –
c1ccc(-c2cnc(N3CCC4(CC3)OCCO4)nc2)cc1 | – | – | 70.4 | –
O=C(/C=C/Nc1ccc(Br)cc1F)c1ccco1 | – | – | 43 | –
COc1cc(C=O)ccc1OCC(=O)c1ccccc1 | – | – | 60 | –
CCCOC(=O)CSC1=C(C#N)C(c2ccccc2)CC(=O)N1 (stereo not drawn) | – | – | 57 | –
CC(=O)N1CC(C)Oc2cc(S(=O)(=O)Nc3ccccc3Cl)ccc21 (stereo not drawn) | – | – | – | –
COc1ccc(NC(=O)C(NS(=O)(=O)c2ccc3nc(C)sc3c2)C(C)C)cc1 (stereo not drawn) | – | – | – | –
COCCCNc1ncnc2c1cnn2-c1ccccc1 | – | – | 43 | –
CC1CCCCN1C(=O)CSc1nnc(-c2ccc(O)cc2)o1 (stereo not drawn) | – | – | 48.8 | –
COc1ccc(-c2c(C)oc3cc(O)ccc3c2=O)cc1 | – | – | – | –
COc1ccc(/C=C2\SC(=Nc3ccc(O)cc3)NC2=O)cc1 | – | – | – | –
CCCCC(=O)NC(c1cccs1)c1ccc2ccccc2c1O (stereo not drawn) | – | – | – | –
COc1ccc(CCNC(=O)c2ccc3c(c2)nc(C)n3-c2ccc(OCc3ccccc3)cc2)cc1OC | – | – | – | –
CC1=C(C#N)C(c2cccnc2)C2=C(N1)c1ccccc1C2=O (stereo not drawn) | – | – | 56 | –
SMILES | MITF inh | GPR151 ag | TEAD-YAP block | FBW7 activator
CCN1/C(=C/c2ccc3ccccc3[n+]2CC)Sc2ccc(I)cc21 | – | – | 68.3 | –
O=c1c2c(nc3cc(-c4ccco4)[nH]n13)CCS2 | 89 | – | – | –
CCN1CCN(c2nc3cc4c(cc3cc2C#N)OCO4)CC1 | – | – | – | –
CCN(CC)CC(=O)Nc1c(Cl)[nH]c2ccccc12 | – | – | – | –
NC(C(=O)N1CCC(C(=O)Nc2ccc3[nH]ncc3c2)C1)c1ccc(Br)cc1 (stereo not drawn) | – | – | – | –
Cc1ccccc1C(C(C#N)C#N)[C@H](C(N)=O)[n+]1ccccc1 (stereo partly drawn) | – | – | – | –
NC(=O)c1sc2nc3c(c(-c4cccs4)c2c1N)CCC3 | – | – | 44.4 | –
COCCNC(=O)/C(=C/c1ccc(Cl)cc1)NC(=O)c1ccccc1 | – | – | – | –
CCOc1ccc(S(=O)(=O)Nc2cc(OC)ccc2OC)cc1C | – | – | 51.7 | –
Cn1cc(-c2ccc3cnc(Nc4ccc(-n5cnc(N6CCCC(O)C6)n5)cc4)nc3c2)cn1 (stereo not drawn) | – | – | 90 | –
